Assay results reported in PubChem BioAssay (EPA / NIEHS).
“And” between values parts separate entries of the source, which are not always exact repeats. Equal entries are not always repeated. Records with an inconclusive call do not appear. More than one record can exist for a structure, and the calls need not agree. The source made the active and inactive calls. Rule for the calls, unless noted: active = hit-call score of the fitted dose curve at least 0.9, where 1 is the maximum; inconclusive = response in the unintended direction; inactive = score below 0.9.

Columns and labels:
[1] = molecular target: Estrogen receptor (Homo sapiens) (UniProt P03372); assay: OT_ERa_GFPERaERE_0480: Odyssey Thera (OT) 8-hour HeLa Transcription Induction Assay for Estrogen Receptor (AID 2283381; active = hit-call score of the fitted dose curve at least 0.9, where 1 is the maximum; inactive = score below 0.9)
Sequence of Estrogen receptor (Homo sapiens) (P03372 whole entry, looked up): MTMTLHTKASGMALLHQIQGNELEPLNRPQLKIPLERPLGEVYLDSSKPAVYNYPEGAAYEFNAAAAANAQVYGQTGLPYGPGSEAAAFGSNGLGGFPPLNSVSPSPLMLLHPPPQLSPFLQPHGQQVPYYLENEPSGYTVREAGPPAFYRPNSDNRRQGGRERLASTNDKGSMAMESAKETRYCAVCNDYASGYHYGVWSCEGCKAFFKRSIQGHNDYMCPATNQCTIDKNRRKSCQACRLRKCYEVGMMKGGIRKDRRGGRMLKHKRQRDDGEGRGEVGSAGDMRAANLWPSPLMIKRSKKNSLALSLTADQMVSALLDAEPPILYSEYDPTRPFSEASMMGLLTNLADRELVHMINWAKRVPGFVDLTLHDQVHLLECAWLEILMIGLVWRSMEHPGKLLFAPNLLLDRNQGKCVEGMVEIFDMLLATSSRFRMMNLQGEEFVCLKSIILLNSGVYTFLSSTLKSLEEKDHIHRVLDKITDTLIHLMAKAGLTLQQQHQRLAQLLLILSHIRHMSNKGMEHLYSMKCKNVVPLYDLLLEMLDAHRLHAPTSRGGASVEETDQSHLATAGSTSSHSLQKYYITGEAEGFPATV
How it was run: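 An 8 h HeLa transcription-induction format with a GFP reporter under ERE control, read by fluorescence microscopy; single endpoint fitted positively with DMSO as baseline.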

[2] = molecular target: Estrogen receptor (Homo sapiens) (UniProt P03372); assay: OT_ERa_GFPERaERE_0120: Odyssey Thera (OT) 2-hour HeLa Transcription Induction Assay for Estrogen Receptor (AID 2283382)
How it was run: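 Two-hour compound treatment of HeLa cells preceded microscopy imaging of an inducible fluorescent reporter. Image-based quantification gave one endpoint, analysed for signal increase relative to DMSO controls.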

[3] = molecular target: Bile acid receptor (Homo sapiens) (UniProt Q96RI1); assay: OT_FXR_FXRSRC1_1440: Odyssey Thera (OT) 24-hour HEK293T Protein-Complementation Assay for Farnesoid X receptor/SRC-1 Co-activator (AID 2283384)
Sequence of Bile acid receptor (Homo sapiens) (Q96RI1 whole entry, looked up): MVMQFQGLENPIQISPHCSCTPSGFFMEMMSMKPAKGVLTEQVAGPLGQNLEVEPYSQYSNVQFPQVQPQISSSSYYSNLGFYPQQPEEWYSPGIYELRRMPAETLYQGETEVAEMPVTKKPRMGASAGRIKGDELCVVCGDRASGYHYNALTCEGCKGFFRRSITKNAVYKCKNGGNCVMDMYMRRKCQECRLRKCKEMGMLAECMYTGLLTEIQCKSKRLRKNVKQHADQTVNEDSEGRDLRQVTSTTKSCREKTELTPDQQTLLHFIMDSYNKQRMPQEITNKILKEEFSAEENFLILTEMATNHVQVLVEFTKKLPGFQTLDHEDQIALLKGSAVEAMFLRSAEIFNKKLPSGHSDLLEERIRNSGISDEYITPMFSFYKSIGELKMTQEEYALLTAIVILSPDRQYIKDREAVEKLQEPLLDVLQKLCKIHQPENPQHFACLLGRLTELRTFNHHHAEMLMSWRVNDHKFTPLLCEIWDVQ
How it was run: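 Single endpoint, analysed for increased fluorescence against DMSO controls. HEK293T cells carrying FXR and SRC-1 linked to complementary reporter halves were exposed to chemicals for 24 h before reading.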

[4] = molecular target: Retinoic acid receptor RXR-alpha (Homo sapiens) (UniProt P19793); assay: OT_NURR1_NURR1RXRa_0480: Odyssey Thera (OT) 8-hour HEK293T Protein Complementation Assay for Nurr1/retinoid X receptor (RXR) (AID 2283385)
Sequence of Retinoic acid receptor RXR-alpha (Homo sapiens) (P19793 whole entry, looked up, the tested form may be a part): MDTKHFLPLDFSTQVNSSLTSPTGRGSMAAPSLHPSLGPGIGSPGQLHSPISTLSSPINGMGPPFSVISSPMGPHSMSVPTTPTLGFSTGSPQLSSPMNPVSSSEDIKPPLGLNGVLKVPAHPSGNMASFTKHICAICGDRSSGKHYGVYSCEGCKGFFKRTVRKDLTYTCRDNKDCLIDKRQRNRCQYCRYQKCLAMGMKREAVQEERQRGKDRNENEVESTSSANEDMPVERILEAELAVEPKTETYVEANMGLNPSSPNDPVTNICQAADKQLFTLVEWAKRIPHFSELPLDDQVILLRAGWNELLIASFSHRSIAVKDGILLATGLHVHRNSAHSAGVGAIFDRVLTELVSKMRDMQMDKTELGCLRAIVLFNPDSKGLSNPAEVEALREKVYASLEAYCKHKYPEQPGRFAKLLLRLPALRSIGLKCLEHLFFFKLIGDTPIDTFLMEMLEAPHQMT
How it was run: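 Gain in fluorescent complementation signal over DMSO, measured 8 hours after chemical dosing of human kidney HEK293T cells, indicated enhanced Nurr1–RXRα association.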

[5] = molecular target: Retinoic acid receptor RXR-alpha (Homo sapiens) (UniProt P19793); assay: OT_NURR1_NURR1RXRa_1440: Odyssey Thera (OT) 24-hour HEK293T Protein Complementation Assay for Nurr1/retinoid X receptor (RXR) (AID 2283386)
How it was run: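 Cell-based binding reporter: HEK293T cells, 24 h exposure, fluorescence-detected fragment complementation, DMSO as baseline.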

[6] = molecular target: Peroxisome proliferator-activated receptor gamma (Homo sapiens) (UniProt P37231); assay: OT_PPARg_PPARgSRC1_0480: Odyssey Thera (OT) 8-hour Protein-Complementation Assay for Peroxisome Proliferator-activated Receptor Gamma / SRC-1 Co-activator (AID 2283387);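 note: nuclear to cytoplasmic split Venus YFP fluorescence ratio reporting PPARg SRC-1 interaction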
Sequence of Peroxisome proliferator-activated receptor gamma (Homo sapiens) (P37231 whole entry, looked up, the tested form may be a part): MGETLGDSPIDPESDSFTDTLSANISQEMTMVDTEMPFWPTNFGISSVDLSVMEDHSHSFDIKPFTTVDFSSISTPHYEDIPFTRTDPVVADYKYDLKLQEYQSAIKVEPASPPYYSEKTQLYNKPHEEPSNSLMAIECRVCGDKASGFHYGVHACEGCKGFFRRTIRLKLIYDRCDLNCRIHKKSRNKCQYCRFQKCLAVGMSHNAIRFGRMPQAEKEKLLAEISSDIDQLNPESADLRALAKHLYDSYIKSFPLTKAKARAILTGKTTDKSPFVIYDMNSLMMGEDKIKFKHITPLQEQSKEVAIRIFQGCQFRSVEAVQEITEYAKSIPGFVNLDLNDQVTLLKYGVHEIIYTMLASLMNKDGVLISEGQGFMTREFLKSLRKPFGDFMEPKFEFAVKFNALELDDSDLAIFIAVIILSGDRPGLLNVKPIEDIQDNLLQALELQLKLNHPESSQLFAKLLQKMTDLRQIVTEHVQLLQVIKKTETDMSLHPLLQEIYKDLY
How it was run: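 HEK293T transiently transfected with PPARg and SRC-1 fused to Venus YFP fragments, compounds 8 h at 37C. Fixed, Draq5-stained cells imaged; nuclear/cytoplasmic 488 nm fluorescence ratio over at least 350 cells per image; gain fitted versus DMSO.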

[7] = molecular target: Peroxisome proliferator-activated receptor gamma (Homo sapiens) (UniProt P37231); assay: OT_PPARg_PPARgSRC1_1440: Odyssey Thera (OT) 24-hour Protein-Complementation Assay for Peroxisome Proliferator-activated Receptor Gamma/ SRC-1 Co-activator (AID 2283388)
How it was run: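 Readout: nuclear-to-cytoplasmic 488 nm fluorescence ratio, ≥350 cells per image, 8 images per well, after 24 h compound exposure of HEK293T expressing PPARg/SRC-1 split-YFP fusions. Activity fitted in positive direction against DMSO.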

[8] = read-out: Tumor necrosis factor receptor superfamily member 6 (Homo sapiens) (UniProt P25445); assay: LTEA_HepaRG_FAS: Life Technologies and Expression Analysis (LTEA) Assay for Fas cell surface death receptor (FAS) using HepaRG (AID 2283447; active = hit-call score of the fitted dose curve at least 0.9, where 1 is the maximum; inactive = score below 0.9); settings: mRNA level, 48 h; actives raise or lower the signal
How it was run: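 FAS transcript level was measured by TaqMan qRT-PCR against three housekeeping genes after 48 h chemical exposure. Cells were HepaRG, 0.5% DMSO vehicle, with a top concentration of 100 uM and half-log dilutions over eight points, in duplicate.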

[9] = read-out: Fatty acid synthase (Homo sapiens) (UniProt P49327); assay: LTEA_HepaRG_FASN: Life Technologies and Expression Analysis (LTEA) Assay for Fatty Acid Synthase (FASN) using HepaRG (AID 2283448; active = hit-call score of the fitted dose curve at least 0.9, where 1 is the maximum; inactive = score below 0.9;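 for AC50: differentiated human HepaRG liver cells in serum-free induction medium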); settings: mRNA level, 48 h; actives raise or lower the signal
How it was run: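 In human HepaRG cultures, 48 h chemical exposure (up to 100 uM, 0.5% DMSO) preceded TaqMan qRT-PCR of FASN.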

[10] = read-out: Cyclin D2 (CCND2), CCND2 (gene 894); assay: LTEA_HepaRG_CCND2: Life Technologies and Expression Analysis (LTEA) Assay for Cyclin D2 (CCND2) using HepaRG (AID 2283449; active = hit-call score of the fitted dose curve at least 0.9, where 1 is the maximum; inactive = score below 0.9); settings: mRNA level, 48 h; actives raise or lower the signal
How it was run: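 CCND2 transcript levels, quantified by qRT-PCR and normalised to three housekeeping genes, were fitted bidirectionally against 0.5% DMSO. HepaRG cultures were dosed 48 h in duplicate with an 8-point half-log series up to 100 uM.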

[11] = read-out: Cyclin Dependent Kinase Inhibitor 1A (CDKN1A), CDKN1A (gene 1026); assay: LTEA_HepaRG_CDKN1A: Life Technologies and Expression Analysis (LTEA) Assay for Cyclin Dependent Kinase Inhibitor 1A (CDKN1A) using HepaRG (AID 2283450; active = hit-call score of the fitted dose curve at least 0.9, where 1 is the maximum; inactive = score below 0.9); settings: mRNA level, 48 h; actives raise or lower the signal
How it was run: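 HepaRG, 48 h dosing, 8-pt half-log series from 100 uM top, 0.5% DMSO vehicle, duplicates. Readout: TaqMan qRT-PCR of CDKN1A transcript, housekeeping-normalized (ACTB, GAPDH, POLR2A). Up/down curve fit relative to DMSO.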

[12] = CEETOX_H295R_11DCORT: CeeTox H295R High-throughput Steroidogenesis Assay for 11-Deoxycortisol (11DCORT) (AID 2283432; active = hit-call score of the fitted dose curve at least 0.9, where 1 is the maximum; inactive = score below 0.9); settings: actives raise or lower the signal
How it was run: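 H295R cells prestimulated 48 h with 10 uM forskolin, then exposed 48 h to chemical in 0.1% DMSO. 11-Deoxycortisol in medium quantified by HPLC-MS/MS after MTBE extraction; bidirectional fit versus DMSO. MTT viability read in same wells.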

[13] = CEETOX_H295R_OHPREG: CeeTox H295R High-throughput Steroidogenesis Assay for OH-Pregnenolone (OHPREG) (AID 2283434; active = hit-call score of the fitted dose curve at least 0.9, where 1 is the maximum; inactive = score below 0.9); settings: actives raise or lower the signal
How it was run: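 Secreted 17alpha-hydroxypregnenolone measured by HPLC-MS/MS after liquid-liquid extraction. Human adrenal H295R cells received 48 h forskolin (10 uM) stimulation before 48 h chemical exposure at 0.1% final DMSO; MTT viability in same wells; bidirectional fit against DMSO.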

[14] = CEETOX_H295R_OHPROG: CeeTox H295R High-throughput Steroidogenesis Assay for OH-Progesterone (OHPROG) (AID 2283435; active = hit-call score of the fitted dose curve at least 0.9, where 1 is the maximum; inactive = score below 0.9;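 for AC50: 17alpha-hydroxyprogesterone secreted into medium measured by HPLC-MS/MS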); settings: actives raise or lower the signal
How it was run: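 Human adrenocortical H295R cells, passage 10 or lower, were treated with chemical for 48 h after forskolin priming, and hormone output in the medium was quantified by LC-MS/MS.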

[15] = CEETOX_H295R_CORTIC: CeeTox H295R High-throughput Steroidogenesis Assay for Corticosterone (CORTIC) (AID 2283437; active = hit-call score of the fitted dose curve at least 0.9, where 1 is the maximum; inactive = score below 0.9); settings: actives raise or lower the signal
How it was run: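 Medium corticosterone was quantified by tandem mass spectrometry following 48 hours of chemical exposure (0.1% DMSO) in human H295R cells previously stimulated 48 hours with 10 uM forskolin. Viability checked by MTT; chemicals diluted and retested when viability fell below 70%.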

[16] = CEETOX_H295R_CORTISOL: CeeTox H295R High-throughput Steroidogenesis Assay for Cortisol (AID 2283438; active = hit-call score of the fitted dose curve at least 0.9, where 1 is the maximum; inactive = score below 0.9;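 note: cortisol secreted into medium quantified by LC-MS/MS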); settings: actives raise or lower the signal
How it was run: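 Steroidogenesis in H295R, per modified OECD 456: 48 h forskolin (10 uM), then 48 h exposure, 0.1% DMSO. Cortisol by extraction and tandem MS; viability by MTT (570/650 nm); cytotoxic chemicals diluted and re-tested.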

[17] = CEETOX_H295R_DOC: CeeTox H295R High-throughput Steroidogenesis Assay for DOC (AID 2283439; active = hit-call score of the fitted dose curve at least 0.9, where 1 is the maximum; inactive = score below 0.9); settings: actives raise or lower the signal
How it was run: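 H295R, fsk 10 uM ×48 h pre, cmpd ×48 h (0.1% DMSO). Media → MTBE extr. → LC-MS/MS, DOC. Bidirectional fit vs DMSO; MTT viability same wells, re-test diluted if <70%.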

[18] = CEETOX_H295R_ANDR: CeeTox H295R High-throughput Steroidogenesis Assay for Androstenedione (ANDR) (AID 2283436; active = hit-call score of the fitted dose curve at least 0.9, where 1 is the maximum; inactive = score below 0.9); settings: actives raise or lower the signal
How it was run: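 Medium from 48 h chemical-treated H295R adrenal cells was extracted with MTBE and androstenedione measured by LC-MS/MS. Activity was fit in both directions relative to DMSO. Cytotoxic concentrations were re-tested after dilution until MTT viability reached ≥70%.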

[19] = molecular target: Bile acid receptor (Homo sapiens) (UniProt Q96RI1); assay: OT_FXR_FXRSRC1_0480: Odyssey Thera (OT) 8-hour HEK293T Protein-Complementation Assay for Farnesoid X receptor/SRC-1 Co-activator (AID 2283383)
How it was run: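 Readings were taken 8 h after dosing HEK293T cells in a split-reporter complementation format pairing FXR with SRC-1. Increased fluorescence relative to DMSO-treated wells defined activity.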

[20] = CEETOX_H295R_ESTRONE: CeeTox H295R High-throughput Steroidogenesis Assay for Estrone (AID 2283441; active = hit-call score of the fitted dose curve at least 0.9, where 1 is the maximum; inactive = score below 0.9;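 note: estrone secreted into medium measured by LC-MS/MS after dansyl derivatization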); settings: actives raise or lower the signal
How it was run: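 Forskolin-stimulated H295R cells are treated 48 h with chemical, and estrone in the medium is measured by LC-MS/MS. Activity is fitted in both directions relative to DMSO controls, with chemicals diluted until MTT viability reaches at least 70%.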

Measured: AC50

Sequence of Fatty acid synthase (Homo sapiens) (P49327 whole entry, looked up): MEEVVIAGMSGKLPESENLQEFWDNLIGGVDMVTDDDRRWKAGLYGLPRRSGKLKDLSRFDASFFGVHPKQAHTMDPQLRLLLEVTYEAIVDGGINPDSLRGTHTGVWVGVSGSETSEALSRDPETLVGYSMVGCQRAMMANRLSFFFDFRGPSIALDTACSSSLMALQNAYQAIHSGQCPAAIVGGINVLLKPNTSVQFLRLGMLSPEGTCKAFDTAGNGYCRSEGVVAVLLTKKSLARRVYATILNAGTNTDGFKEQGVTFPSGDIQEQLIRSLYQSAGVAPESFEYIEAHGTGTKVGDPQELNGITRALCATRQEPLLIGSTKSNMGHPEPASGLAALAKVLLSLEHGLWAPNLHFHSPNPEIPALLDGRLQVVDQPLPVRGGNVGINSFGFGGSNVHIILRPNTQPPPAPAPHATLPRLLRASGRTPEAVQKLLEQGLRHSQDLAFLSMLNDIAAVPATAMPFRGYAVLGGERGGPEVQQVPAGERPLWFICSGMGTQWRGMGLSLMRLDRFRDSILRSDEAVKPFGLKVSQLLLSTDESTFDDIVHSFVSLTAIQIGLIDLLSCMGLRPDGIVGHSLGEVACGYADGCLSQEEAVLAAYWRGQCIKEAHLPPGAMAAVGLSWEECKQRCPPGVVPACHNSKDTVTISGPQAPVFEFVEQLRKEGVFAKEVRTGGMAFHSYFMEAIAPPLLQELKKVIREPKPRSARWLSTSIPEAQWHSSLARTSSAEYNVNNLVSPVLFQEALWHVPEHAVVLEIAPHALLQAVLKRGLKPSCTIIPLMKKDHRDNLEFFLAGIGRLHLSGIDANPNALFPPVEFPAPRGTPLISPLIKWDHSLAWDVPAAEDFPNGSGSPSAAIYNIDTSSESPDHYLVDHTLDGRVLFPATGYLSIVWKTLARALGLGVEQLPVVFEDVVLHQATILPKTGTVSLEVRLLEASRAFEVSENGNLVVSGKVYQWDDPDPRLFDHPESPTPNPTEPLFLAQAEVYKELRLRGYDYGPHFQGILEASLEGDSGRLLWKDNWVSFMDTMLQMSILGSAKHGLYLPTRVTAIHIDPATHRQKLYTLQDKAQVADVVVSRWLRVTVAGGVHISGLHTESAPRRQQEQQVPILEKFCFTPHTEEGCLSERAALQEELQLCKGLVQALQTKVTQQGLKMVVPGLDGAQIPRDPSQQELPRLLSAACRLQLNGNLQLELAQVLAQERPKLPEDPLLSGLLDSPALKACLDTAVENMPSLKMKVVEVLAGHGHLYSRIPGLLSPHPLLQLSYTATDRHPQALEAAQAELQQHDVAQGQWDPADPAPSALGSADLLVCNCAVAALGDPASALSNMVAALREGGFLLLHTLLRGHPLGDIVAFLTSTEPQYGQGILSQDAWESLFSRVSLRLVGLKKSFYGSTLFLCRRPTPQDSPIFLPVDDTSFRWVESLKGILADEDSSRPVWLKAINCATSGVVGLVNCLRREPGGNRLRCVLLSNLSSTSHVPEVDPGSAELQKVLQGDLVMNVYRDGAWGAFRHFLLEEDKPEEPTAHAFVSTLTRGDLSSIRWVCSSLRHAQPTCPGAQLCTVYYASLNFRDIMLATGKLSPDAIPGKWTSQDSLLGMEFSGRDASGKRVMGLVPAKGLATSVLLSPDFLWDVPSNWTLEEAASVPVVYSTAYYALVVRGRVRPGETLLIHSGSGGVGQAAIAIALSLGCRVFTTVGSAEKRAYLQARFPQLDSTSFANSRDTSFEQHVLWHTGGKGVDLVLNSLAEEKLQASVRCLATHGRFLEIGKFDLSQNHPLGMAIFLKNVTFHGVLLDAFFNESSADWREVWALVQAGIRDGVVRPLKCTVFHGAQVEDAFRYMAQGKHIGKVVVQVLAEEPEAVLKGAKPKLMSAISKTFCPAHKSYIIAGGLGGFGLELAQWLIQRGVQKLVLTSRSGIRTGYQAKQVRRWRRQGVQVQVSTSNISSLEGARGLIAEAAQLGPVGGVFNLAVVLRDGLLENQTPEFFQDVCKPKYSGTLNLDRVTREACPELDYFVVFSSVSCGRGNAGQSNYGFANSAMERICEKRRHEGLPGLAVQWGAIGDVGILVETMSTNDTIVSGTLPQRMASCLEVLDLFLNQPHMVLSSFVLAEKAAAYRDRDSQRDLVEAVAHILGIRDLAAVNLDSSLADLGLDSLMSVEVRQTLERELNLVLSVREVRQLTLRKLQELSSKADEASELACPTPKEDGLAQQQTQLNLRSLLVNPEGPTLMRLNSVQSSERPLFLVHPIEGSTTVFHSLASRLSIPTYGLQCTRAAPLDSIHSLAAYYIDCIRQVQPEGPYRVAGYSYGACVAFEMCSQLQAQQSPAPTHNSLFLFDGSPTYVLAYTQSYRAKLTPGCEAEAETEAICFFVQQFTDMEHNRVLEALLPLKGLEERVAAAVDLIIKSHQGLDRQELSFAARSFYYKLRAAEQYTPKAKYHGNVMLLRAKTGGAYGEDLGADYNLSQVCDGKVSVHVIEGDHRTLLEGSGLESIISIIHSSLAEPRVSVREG

CC(CO)OC(C)CO (configuration not stated) (tested in a mixture with another compound)
inactive: [1] | [2] | [3] | [4] | [5] | [6] | [7] | [8] | [9] | [10] | [11]

Cc1nc(C)nc(N2C[C@@H](C)N(c3ccnc([C@@H](C)O)n3)[C@@H](C)C2)n1
inactive: [1] | [2] | [4] | [6] | [7] | [12] | [13] | [14] | [15] | [16] | [17] | [8] | [9] | [10] | [11]

COc1ccc(S(=O)(=O)N2C(=O)[C@@](c3ccccc3OC)(N3C[C@H](O)C[C@H]3C(=O)N(C)C)c3cc(Cl)ccc32)c(OC)c1
active: [1] 86.4 µM | [14] 5.43 µM | [9] 22.7 µM | [11] 84.9 µM
inactive: [2] | [4] | [6] | [7] | [12] | [13] | [18] | [15] | [16] | [17] | [8] | [10]

CCCCN(CCCC)CCCC
inactive: [1] | [2] | [19] | [3] | [4] | [5] | [8] | [9] | [10] | [11]

C=CCc1ccc(O)c(OC)c1
inactive: [1] | [2] | [4] | [6] | [7] | [13] | [14] | [8] | [9] | [10] | [11]

CC1(C)NC(=O)NC1=O
inactive: [1] | [2] | [4] | [6] | [7] | [8] | [9] | [10] | [11]

CCc1c(C(=O)NN2CCCCC2)nn(-c2ccc(Cl)cc2Cl)c1-c1ccc(Br)cc1
active: [3] 1.28 µM | [8] 50 µM | [9] 82.7 µM | [11] 11.4 µM
inactive: [1] | [19] | [4] | [5] | [6] | [7] | [10]

NS(=O)(=O)c1cc2c(cc1Cl)NCNS2(=O)=O
inactive: [1] | [2] | [19] | [4] | [5] | [6] | [7] | [8] | [9] | [10] | [11]

O=[N+]([O-])C(CO)(CO)CO
inactive: [1] | [2] | [4] | [6] | [7] | [8] | [9] | [10] | [11]

COCCOCCOC
inactive: [1] | [2] | [4] | [6] | [7] | [9] | [10] | [11]
active: [8] 0.382 µM

CCCCCCC(=O)OCC
inactive: [1] | [2] | [4] | [6] | [7] | [8] | [9] | [11]

CN1CCCC1=O
inactive: [1] | [2] | [6] | [7] | [8] | [9] | [10] | [11]

O=C(O)CCCCC(=O)O
inactive: [1] | [19] | [3] | [4] | [5] | [6] | [7] | [8] | [9] | [10] | [11]

C=CCOC(=O)c1ccccc1C(=O)OCC=C
active: [2] 69.7 µM
inactive: [1] | [19] | [3] | [6] | [7] | [8] | [9] | [11]

Cc1c(C(=O)O)c(O)cc2c1C(=O)c1c(O)c([C@@H]3O[C@H](CO)[C@@H](O)[C@H](O)[C@H]3O)c(O)c(O)c1C2=O
inactive: [1] | [2] | [19] | [4] | [6] | [7] | [12] | [13] | [14] | [15] | [16] | [17] | [20] | [8] | [9] | [10] | [11]
active: [4] 50 µM

CCCc1cc(=O)[nH]c(=S)[nH]1
inactive: [1] | [2] | [4] | [5] | [6] | [7] | [8] | [9] | [10] | [11]

COc1ccc2c(c1)c(CC(=O)O)c(C)n2C(=O)c1ccc(Cl)cc1
inactive: [1] | [2] | [6] | [7] | [12] | [13] | [14] | [18] | [15] | [16] | [17] | [8] | [9] | [10] | [11]

CC(=O)OCCOCCOCCOC(C)=O
inactive: [1] | [2] | [3] | [4] | [6] | [7] | [8] | [9] | [10] | [11]

COc1cc(S(=O)(=O)O)c(C)cc1N=Nc1c(O)ccc2cc(S(=O)(=O)O)ccc12
inactive: [1] | [2] | [19] | [3] | [6] | [7] | [8] | [9] | [10] | [11]
active: [4] 50 µM and 61.4 µM
